In PubChem BioAssay (Tox21):
Records with an inconclusive call do not appear. Entries that show only a call come without a potency. A number with no mark means an inactive call. Active and inactive are the calls of the source. Unless noted, the call rests on the fitted dose curve; in most records, active means well fitted curve in the direction sought with a large enough effect in the repeat runs; inconclusive means weak or mixed curves; inactive means no such curve, though single readings can be large; an effect the other way counts as inactive or inconclusive.

Tests used:
[1] = qHTS assay to identify aromatase inhibitors - cell viability counter screen (AID 743084);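 further: cells stimulated with testosterone during compound exposure; nearly all actives have a fitted effect of over 55% in size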
[2] = qHTS assay to identify small molecule that activate the aryl hydrocarbon receptor (AhR) signaling pathway - cell viability counter screen (AID 743086);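 further: HepG2 liver cells carrying the AhR DRE luciferase reporter; series mostly up to about 70 µM; nearly all actives have a fitted effect of over 45% in size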
How it was run: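 Cytotoxicity counter screen: CellTiter-Fluor signal (30 min, 37 C) in 4000 HepG2 cells/well carrying the DRE-luciferase reporter, following 24 h compound exposure at 37 C.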

[3] = biological target: Peroxisome proliferator-activated receptor gamma (Homo sapiens) (UniProt P37231); assay: qHTS assay to identify small molecule agonists of the peroxisome proliferator-activated receptor gamma (PPARg) signaling pathway (AID 743094; active means well fitted activation curve with a large enough effect in the signal ratio in the repeat runs, not every such curve was filed as active; the % refers to the signal ratio; further: potency means the concentration at half of the fitted maximal effect)
Sequence of Peroxisome proliferator-activated receptor gamma (Homo sapiens) (P37231 whole entry, looked up): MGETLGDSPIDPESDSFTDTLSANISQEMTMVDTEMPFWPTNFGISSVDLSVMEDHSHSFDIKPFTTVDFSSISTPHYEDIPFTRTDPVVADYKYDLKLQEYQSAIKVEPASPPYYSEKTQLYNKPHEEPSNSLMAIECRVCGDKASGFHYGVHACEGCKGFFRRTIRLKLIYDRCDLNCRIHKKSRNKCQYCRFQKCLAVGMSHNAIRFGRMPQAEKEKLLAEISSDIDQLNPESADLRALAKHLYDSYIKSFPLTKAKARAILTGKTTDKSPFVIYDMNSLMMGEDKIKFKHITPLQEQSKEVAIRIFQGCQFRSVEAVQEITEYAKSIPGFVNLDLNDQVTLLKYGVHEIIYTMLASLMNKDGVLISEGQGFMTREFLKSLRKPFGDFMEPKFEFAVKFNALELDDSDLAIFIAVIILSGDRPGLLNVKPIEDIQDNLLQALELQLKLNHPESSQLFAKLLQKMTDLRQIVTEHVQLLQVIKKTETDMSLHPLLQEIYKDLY
How it was run: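 Compounds dissolved in DMSO were added to PPARg UAS-bla HEK293H cells for 17 h at 37C, and reporter expression was quantified by fluorescence intensity after 1 h with LiveBLAzer B/G FRET substrate.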

[4] = biological target: Peroxisome proliferator-activated receptor gamma (Homo sapiens) (UniProt P37231); assay: qHTS assay to identify small molecule antagonists of the peroxisome proliferator-activated receptor gamma (PPARg) signaling pathway (AID 743191; calls by dose curve; further: series mostly up to about 63 µM; nearly all actives have a fitted effect of over 30% in size)
How it was run: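 Beta-lactamase reporter under UAS control in HEK293H PPARg-bla cells; compound treatment 17 h at 37C. Read-out: fluorescence intensity after 1 h room-temperature incubation with LiveBLAzer B/G FRET substrate.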

[5] = qHTS assay to identify small molecule antagonists of the peroxisome proliferator-activated receptor gamma (PPARg) signaling pathway - cell viability counter screen (AID 743194); further: nearly all actives have a fitted effect of over 55% in size
How it was run: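 Viability was measured as CellTiter-Glo luminescence in GeneBLAzer PPARg UAS-bla HEK293H cells. These cells had been exposed 17 h at 37 C to compounds together with rosiglitazone at 50 nM final, with the beta-lactamase readout taken in the same wells.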

[6] = qHTS assay for small molecule agonists of the antioxidant response element (ARE) signaling pathway (AID 743202; active means well fitted activation curve with a large enough effect in the signal ratio in the repeat runs, not every such curve was filed as active; the % refers to the signal ratio)
How it was run: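 Quantitative high-throughput format in HepG2 cells bearing an integrated ARE-beta-lactamase reporter. Compound exposure lasted 16 h at 37 C, and fluorescence was read 2 h after adding LiveBLAzer B/G substrate at room temperature.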

[7] = qHTS assay for small molecule agonists of the antioxidant response element (ARE) signaling pathway - cell viability counter screen (AID 743203; calls by dose curve; further: nearly all actives have a fitted effect of over 55% in size)
How it was run: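 Following 16 hrs of compound treatment at 37C, HepG2 cells with an ARE-controlled beta-lactamase gene were lysed with CellTiter-Glo. Luminescence was read after 30 min at room temperature.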

[8] = qHTS assay for small molecule activators of the heat shock response signaling pathway (AID 743210; active means well fitted activation curve with a large enough effect in the signal ratio in the repeat runs, with a control signal flat, not every such curve was filed as active; the % refers to the signal ratio;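 further: HeLa cells with beta-lactamase reporter driven by heat shock elements; series mostly up to about 63 µM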)
How it was run: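 HeLa HSE-bla cells, overnight plating; cpd in DMSO 5 h, 37 C; LiveBLAzer B/G FRET substrate 2.5 h RT; fluorescence intensity read.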

[9] = qHTS assay to identify small molecule agonists of the peroxisome proliferator-activated receptor delta (PPARd) signaling pathway - cell viability counter screen (AID 743211); further: nearly all actives have a fitted effect of over 55% in size
How it was run: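 Viability of GeneBLAzer PPARd UAS-bla HEK293H cells was assessed after 17 h compound incubation at 37C, using CellTiter-Glo reagent added after the reporter read and luminescence recorded 30 min later.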

[10] = biological target: Peroxisome proliferator-activated receptor delta (Homo sapiens) (UniProt Q03181); assay: qHTS assay to identify small molecule agonists of the peroxisome proliferator-activated receptor delta (PPARd) signaling pathway (AID 743212; calls by dose curve)
Sequence of Peroxisome proliferator-activated receptor delta (Homo sapiens) (Q03181 whole entry, looked up): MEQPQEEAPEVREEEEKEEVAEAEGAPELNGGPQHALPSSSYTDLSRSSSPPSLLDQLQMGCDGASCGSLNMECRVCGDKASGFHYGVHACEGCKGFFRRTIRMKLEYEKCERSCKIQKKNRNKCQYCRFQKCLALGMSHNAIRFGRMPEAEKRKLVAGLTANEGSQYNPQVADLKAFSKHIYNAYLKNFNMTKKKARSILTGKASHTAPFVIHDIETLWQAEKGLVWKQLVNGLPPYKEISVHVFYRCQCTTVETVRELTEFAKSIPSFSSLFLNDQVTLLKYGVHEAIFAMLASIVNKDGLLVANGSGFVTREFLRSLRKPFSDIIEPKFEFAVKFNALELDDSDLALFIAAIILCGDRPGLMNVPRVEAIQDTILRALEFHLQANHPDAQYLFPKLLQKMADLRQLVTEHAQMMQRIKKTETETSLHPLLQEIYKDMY
How it was run: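 HEK293H PPARd-bla cells; 5 h preincubation 37 C/5% CO2; compound (DMSO) 37 C; LiveBLAzer B/G FRET substrate 2 h RT; fluorescence intensity.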

[11] = qHTS assay to identify small molecule antagonists of the peroxisome proliferator-activated receptor delta (PPARd) signaling pathway - cell viability counter screen (AID 743213); further: nearly all actives have a fitted effect of over 50% in size
How it was run: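 PPARd-bla HEK293H cells were treated with compounds plus agonist L165041 (300 nM final) for 17 h at 37 C. Viability was then read in the same wells by CellTiter-Glo luminescence after 30 min at room temperature.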

[12] = qHTS assay to identify small molecule antagonists of the farnesoid-X-receptor (FXR) signaling pathway - cell viability counter screen (AID 743221; active means well fitted cell-killing curve with a large enough effect in the repeat runs, not every such curve was filed as active; further: nearly all actives have a fitted effect of over 50% in size)
How it was run: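 Quantitative HTS of the Tox21 10K library run in parallel with the beta-lactamase reporter read. HEK 293T cells carrying a UAS-driven bla reporter got compound and 50 uM CDCA (final) for 16 h; ATP-based luminescence followed.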

[13] = biological target: Vitamin D3 receptor (Homo sapiens) (UniProt P11473); assay: qHTS assay to identify small molecule agonists of the vitamin D receptor (VDR) signaling pathway (AID 743222; calls by dose curve)
Sequence of Vitamin D3 receptor (Homo sapiens) (P11473 whole entry, looked up): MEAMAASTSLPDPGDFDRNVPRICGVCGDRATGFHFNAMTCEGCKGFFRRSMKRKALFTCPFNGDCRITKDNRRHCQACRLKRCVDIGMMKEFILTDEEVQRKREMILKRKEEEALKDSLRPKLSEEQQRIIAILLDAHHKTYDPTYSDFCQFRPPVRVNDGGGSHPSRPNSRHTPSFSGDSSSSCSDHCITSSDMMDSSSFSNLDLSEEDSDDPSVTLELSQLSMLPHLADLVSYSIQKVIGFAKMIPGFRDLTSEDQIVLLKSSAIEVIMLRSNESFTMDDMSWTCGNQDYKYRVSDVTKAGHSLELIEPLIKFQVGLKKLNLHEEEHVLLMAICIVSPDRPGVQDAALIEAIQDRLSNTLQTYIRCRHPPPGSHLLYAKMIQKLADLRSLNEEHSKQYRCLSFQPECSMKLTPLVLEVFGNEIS
How it was run: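 In VDR-bla cells, compound-induced beta-lactamase expression is quantified by FRET substrate fluorescence. Treatment lasts 16 h at 37C; substrate develops 2 h at room temperature.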

[14] = biological target: Aryl hydrocarbon receptor (Homo sapiens) (UniProt P35869); assay: qHTS assay to identify small molecule that activate the aryl hydrocarbon receptor (AhR) signaling pathway (AID 743085);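 further: HG2L7.5c1 human HepG2 liver cells with stably integrated DRE-driven firefly reporter; series mostly up to about 70 µM; nearly all actives have a fitted effect of over 15% in size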
Sequence of Aryl hydrocarbon receptor (Homo sapiens) (P35869 whole entry, looked up): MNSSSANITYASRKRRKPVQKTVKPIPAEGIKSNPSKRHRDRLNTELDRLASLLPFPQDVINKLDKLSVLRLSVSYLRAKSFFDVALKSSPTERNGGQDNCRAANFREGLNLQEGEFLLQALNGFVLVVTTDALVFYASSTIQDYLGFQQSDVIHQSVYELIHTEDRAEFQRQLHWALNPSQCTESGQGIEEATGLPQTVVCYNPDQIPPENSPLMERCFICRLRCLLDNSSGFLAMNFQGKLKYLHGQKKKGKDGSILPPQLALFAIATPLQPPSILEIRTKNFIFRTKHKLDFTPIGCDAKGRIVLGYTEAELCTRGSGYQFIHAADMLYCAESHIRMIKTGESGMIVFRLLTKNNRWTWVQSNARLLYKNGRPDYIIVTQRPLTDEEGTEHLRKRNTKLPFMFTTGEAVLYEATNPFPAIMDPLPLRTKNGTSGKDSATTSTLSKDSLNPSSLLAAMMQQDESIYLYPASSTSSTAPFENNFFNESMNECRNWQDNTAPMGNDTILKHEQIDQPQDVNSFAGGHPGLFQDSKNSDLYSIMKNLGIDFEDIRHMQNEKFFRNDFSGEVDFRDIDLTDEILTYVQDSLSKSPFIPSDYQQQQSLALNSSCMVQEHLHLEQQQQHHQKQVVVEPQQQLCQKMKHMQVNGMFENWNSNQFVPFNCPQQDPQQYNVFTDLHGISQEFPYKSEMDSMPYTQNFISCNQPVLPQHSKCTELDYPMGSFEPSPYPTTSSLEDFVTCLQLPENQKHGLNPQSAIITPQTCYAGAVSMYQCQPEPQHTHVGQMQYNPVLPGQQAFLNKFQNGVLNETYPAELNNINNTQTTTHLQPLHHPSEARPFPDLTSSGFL
How it was run: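 Steps: seed HepG2-AhR-luc cells; allow 5 h at 37C; pin-transfer test compound or vehicle; incubate 24 h at 37C; add viability dye (30 min, 37C) and read fluorescence; add luciferase substrate (30 min, RT) and read luminescence.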

[15] = biological target: Peroxisome proliferator-activated receptor delta (Homo sapiens) (UniProt Q03181); assay: qHTS assay to identify small molecule antagonists of the peroxisome proliferator-activated receptor delta (PPARd) signaling pathway (AID 743215; active means well fitted inhibition curve with a large enough effect in the signal ratio in the repeat runs, not every such curve was filed as active; the % refers to the signal ratio;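 further: cells stimulated with agonist L165041 at 300 nM final during compound exposure; series mostly up to about 62 µM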)
How it was run: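 HEK293H UAS-bla, PPARd; agonist L165041 300 nM final with cpd in DMSO; 37 C 17 h; FRET substrate, RT 2 h; fluorescence intensity.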

[16] = qHTS assay to identify small molecule agonists of the farnesoid-X-receptor (FXR) signaling pathway - cell viability counter screen (AID 743218); further: nearly all actives have a fitted effect of over 45% in size
How it was run: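 Parallel cytotoxicity test: compound-treated (16 h, 37 C) HEK 293T FXR-bla reporter cells were lysed with CellTiter-Glo and luminescence recorded.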

[17] = qHTS assay for small molecule activators of the heat shock response signaling pathway - cell viability counter screen (AID 743209); further: nearly all actives have a fitted effect of over 50% in size
How it was run: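 Readout: CellTiter-Glo luminescence, 30 min at room temperature. System: HSE-bla HeLa cells, 1500/well, plated overnight. Treatment: compounds in DMSO, 5 h at 37 C.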

[18] = biological target: Vitamin D3 receptor (Homo sapiens) (UniProt P11473); assay: qHTS assay to identify small molecule antagonists of the vitamin D receptor (VDR) signaling pathway (AID 743223; active means well fitted inhibition curve with a large enough effect in the signal ratio in the repeat runs, not every such curve was filed as active; the % refers to the signal ratio)
How it was run: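 Fluorescence from LiveBLAzer B/G FRET substrate, read after 2 h at room temperature, reflects beta-lactamase reporter activity in VDR-bla cells treated 16 h at 37C with compounds and agonist 1alpha,25-dihydroxyvitamin D3 (3 nM final).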

[19] = biological target: Bile acid receptor (Homo sapiens) (UniProt Q96RI1); assay: qHTS assay to identify small molecule agonists of the farnesoid-X-receptor (FXR) signaling pathway (AID 743220; active means well fitted activation curve with a large enough effect in the signal ratio in the repeat runs, not every such curve was filed as active; the % refers to the signal ratio)
Sequence of Bile acid receptor (Homo sapiens) (Q96RI1 whole entry, looked up): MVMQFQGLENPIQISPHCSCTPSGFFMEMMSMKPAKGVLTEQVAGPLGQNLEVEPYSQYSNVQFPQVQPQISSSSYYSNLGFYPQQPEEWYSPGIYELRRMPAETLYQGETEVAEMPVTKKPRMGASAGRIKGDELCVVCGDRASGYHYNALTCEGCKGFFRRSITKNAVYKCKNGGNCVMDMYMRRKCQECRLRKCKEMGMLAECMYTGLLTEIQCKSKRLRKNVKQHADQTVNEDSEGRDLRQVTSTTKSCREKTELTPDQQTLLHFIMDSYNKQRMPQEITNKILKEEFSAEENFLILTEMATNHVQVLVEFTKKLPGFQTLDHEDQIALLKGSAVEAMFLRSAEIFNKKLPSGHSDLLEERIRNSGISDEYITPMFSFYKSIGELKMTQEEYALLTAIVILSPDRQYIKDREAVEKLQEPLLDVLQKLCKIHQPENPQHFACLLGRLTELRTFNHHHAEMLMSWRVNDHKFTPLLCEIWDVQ
How it was run: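 Beta-lactamase reporter under UAS control in GeneBLAzer FXR HEK 293T cells (5000/well) measured with LiveBLAzer FRET substrate after 2 h at room temperature. Compound exposure lasted 16 h at 37C.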

[20] = biological target: Bile acid receptor (Homo sapiens) (UniProt Q96RI1); assay: qHTS assay to identify small molecule antagonists of the farnesoid-X-receptor (FXR) signaling pathway (AID 743217; active means well fitted inhibition curve with a large enough effect in the signal ratio in the repeat runs, not every such curve was filed as active; the % refers to the signal ratio)
How it was run: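 GeneBLAzer FXR-UAS-bla HEK 293T, CDCA-stimulated (50 uM final). Compound treatment 16 h, 37 °C. Detection: beta-lactamase cleavage of B/G FRET substrate, fluorescence.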

Structure (SMILES)	Potency [1]	Potency [2]	Potency [3]	Potency [4]	outcome [5]	Potency [6]	outcome [7]	outcome [8]	outcome [9]	outcome [10]	outcome [11]	outcome [12]	outcome [13]	Potency [14]	outcome [15]	outcome [16]	outcome [17]	outcome [18]	outcome [19]	outcome [20]
CO[Si](C)(OC)c1ccccc1	inactive	inactive	inactive	inactive	inactive	inactive	inactive	inactive	inactive	inactive	inactive	inactive	inactive							
CCOC(=O)OC(C)OC1=C(C(=O)Nc2ccccn2)N(C)S(=O)(=O)c2ccccc21 (centres undefined)	inactive		inactive	inactive	inactive	inactive	inactive		inactive	inactive	inactive	inactive	inactive	inactive	inactive	inactive				
CCCCCCCCCCCCCCCCCCO	inactive	inactive	inactive	inactive	inactive	inactive	inactive	inactive	inactive	inactive	inactive	inactive	inactive		inactive	inactive	inactive	inactive		
CCCCN(CCC(=O)OCC)C(C)=O	inactive	inactive	inactive	inactive	inactive	inactive	inactive	inactive	inactive	inactive	inactive	inactive	inactive				inactive			
Nc1ccn([C@@H]2O[C@H](CO)[C@@H](O)[C@@H]2O)c(=O)n1	inactive			inactive	inactive	inactive	inactive	inactive	inactive	inactive	inactive	inactive	inactive	inactive	inactive	inactive	inactive	inactive	inactive	
C=CC(=O)OCCCl	inactive	inactive	inactive	inactive	inactive	inactive	inactive	inactive	inactive		inactive	inactive	inactive				inactive			inactive
C[C@H]1C[C@H]2[C@@H]3CCC4=CC(=O)C=C[C@]4(C)[C@H]3C(=O)C[C@]2(C)[C@@]1(O)C(=O)CO	inactive		inactive	inactive	inactive	inactive	inactive		inactive	inactive		inactive	inactive	inactive		inactive	inactive	inactive		
CCCCCC(C)N (centres undefined)	inactive	inactive	inactive	inactive	inactive	inactive	inactive	inactive	inactive	inactive	inactive	inactive			inactive	inactive	inactive			
CC(C)NNC(=O)c1ccncc1	inactive	inactive	inactive	inactive	inactive		inactive		inactive	inactive		inactive	inactive		inactive	inactive	inactive	inactive		
O=C(O)c1cc(C(=O)O)cc(C(=O)O)c1	inactive	inactive	inactive	inactive	inactive	inactive	inactive	inactive	inactive	inactive	inactive	inactive	inactive		inactive	inactive	inactive	inactive		
O=Cc1cccc(Br)c1	inactive		inactive	inactive	inactive		inactive		inactive	inactive	inactive	inactive	inactive	inactive	inactive	inactive	inactive	inactive		inactive
CCCCc1nc(Cl)c(CO)n1Cc1ccc(-c2ccccc2-c2nn[nH]n2)cc1	inactive		23.9 µM (active)	inactive	inactive		inactive	inactive	inactive	inactive	inactive	inactive		inactive	inactive	inactive				inactive
COC(=O)C1=C(C)NC(C)=C(C(=O)OC(C)C)C1c1cccc2nonc12 (centres undefined)	inactive	inactive	inactive	inactive	inactive	inactive	inactive	inactive	inactive	inactive	inactive	inactive	inactive		inactive	inactive				
CC(C)C1CCC(O)CC1 (centres undefined)	inactive	inactive	inactive	inactive	inactive	inactive	inactive		inactive		inactive	inactive	inactive				inactive			
C[N+]1(C)CCCC(OC(=O)C(O)(c2ccccc2)c2ccccc2)C1 (centres undefined)	inactive				inactive	inactive	inactive		inactive	inactive	inactive	inactive	inactive	inactive	inactive	inactive	inactive	inactive		inactive
CC[N+](C)(CC)CCOC(=O)C1c2ccccc2Oc2ccccc21	inactive		inactive	inactive	inactive	inactive	inactive		inactive	inactive	inactive	inactive	inactive		inactive		inactive			
